# An excerpt weighted towards active compounds, which were near 2.9% of everything screened.
# DRD3 antagonist = qHTS of D3 Dopamine Receptor Antagonist: qHTS; actives 2.5% (n = 360,000); D3R cells, DiscoveRx beta-arrestin luminescence, antagonist mode; active compounds read low; AID 652054, 2013; max response, negative = inhibition, %; D(3) dopamine receptor (Homo sapiens), P35462; in the data active = max response below about -50%; inconclusive = no clear call, values can overlap the other calls
#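 Cells plated overnight at 1500 cells/well, then exposed to library compounds with dopamine controls for 90 minutes at 37 degrees C. DiscoveRx reagent added for 30–60 minutes at room temperature; luminescence read, quantitative HTS format.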
# Rango dissoc inh = qHTS Assay for Inhibitors of RanGTP induced Rango (Ran-regulated importin-beta cargo) - Importin beta complex dissociation. Snurportin-1 (Homo sapiens) + GTP-binding nuclear protein Ran (Homo sapiens) + Importin …. Biochemical FRET Rango-importin beta, RanGTP-induced dissociation. Potency, µM (top dose mostly 46.1 µM). actives 0.071% (n = 340,000); note: nearly all actives have a fitted effect of over 45% in size
#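 Quantitative HTS using a FRET biosensor: 0.1 uM Rango, 0.25 uM importin beta, 0.6 uM Ran, 2 mM GTP, 0.2 uM RCC1 final, PBS with DTT, Tween-20 and BSA. Post-read taken 45 min after Ran addition.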
# Rango-impB inh = qHTS Assay for Inhibitors of Rango (Ran-regulated importin-beta cargo) - Importin beta complex formation | actives 0.031% (n = 340,000) | Potency, µM (doses to about 92.2 µM) | Rango CFP/YFP FRET sensor + importin beta, 45 min | Importin subunit beta-1 (Homo sapiens), Q14974; note: nearly all actives have a fitted effect of over 15% in size
#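 FRET biosensor (snurportin 1 IBB flanked by EYFP and cerulean), 50 nM, with compound 5 min, then 0.125 microM importin beta in PBS, 1 mM DTT, 0.02% Tween-20, 0.1% BSA. CFP/YFP ratio read after 45 min at room temperature; pre-read flags interference.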
# D3 ag = qHTS of D3 Dopamine Receptor Agonist: qHTS. D3R DiscoveRx beta-arrestin cells, luminescence, 90 min. max activation, %. actives 0.58% (n = 410,000). AID 652048, 2013; in the data active = max activation above about 30%
#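 Agonist mode: compounds and dopamine controls were applied to plated cells for 90 min at 37 degrees C after an overnight attachment at 1500 cells/well. Luminescent read-out followed 30 - 60 minutes at room temperature with DiscoveRx detection reagent.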
# Mm-Cpn inhibitor = Inhibitors of TCP-1 ring complex (TRiC) of Methanococcus maripaludis (MmCpn): qHTS. Chaperonin Mm-Cpn (Methanococcus maripaludis). purified Mm-Cpn ATPase, ADP Transcreener TR-FRET. Potency, µM (series often up to 76.9 µM), usual class: inhibitors. actives 0.031% (n = 330,000). AID 504842, 2011; active = well fitted inhibition curve with a large enough effect; inconclusive = small, poorly fitted or top-dose-only effect; note: nearly all actives have a fitted effect of over 80% in size
#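 Reaction buffer contained 30 mM Tris pH 7.4, 100 mM KCl, 5 mM MgCl2 and 1 mM DTT. Mm-CPN (25 nM final) hydrolysed 10 uM ATP over 30 min at 37°C; ADP was read by HTRF.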
# TSG101-PTAP inh = qHTS Assay for Iinhibitors of HIV-1 Budding by Blocking the Interaction of PTAP/TSG101; AID 493005, 2010; 340,000 tested, under 10 active; Tumor susceptibility gene 101 protein (Homo sapiens), Q99816; Fluorescence polarization, FITC-PTAP peptide / Tsg101 binding; Potency, µM (titrated, usually from 115 µM), most hits filed as inhibitors; active = well fitted inhibition curve with a large enough effect in the main read-out, with a control signal flat, not every such curve was filed as active; inconclusive = small, poorly fitted or top-dose-only effect, or effect the other way, or a change in a side signal; inactive = no such curve, though single readings can be large or run the other way
# Target sequence (Q99816 whole entry, looked up): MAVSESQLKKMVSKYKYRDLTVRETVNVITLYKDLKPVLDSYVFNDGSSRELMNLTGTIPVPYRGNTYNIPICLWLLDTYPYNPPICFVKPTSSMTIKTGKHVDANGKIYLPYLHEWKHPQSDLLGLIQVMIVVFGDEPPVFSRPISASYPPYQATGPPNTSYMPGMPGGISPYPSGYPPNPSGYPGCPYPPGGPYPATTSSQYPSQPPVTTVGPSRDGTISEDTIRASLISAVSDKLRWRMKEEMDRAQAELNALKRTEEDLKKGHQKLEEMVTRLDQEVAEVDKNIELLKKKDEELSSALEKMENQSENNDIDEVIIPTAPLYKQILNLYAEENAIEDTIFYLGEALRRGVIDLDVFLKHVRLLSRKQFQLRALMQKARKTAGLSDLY
#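 Tsg101 binding domain (10 uM final) was mixed with compound and a FITC-labeled PTAP peptide (50 nM final) in HEPES pH 7.5 buffer with NaCl, Tween 20, EDTA and TCEP; fluorescence polarization was read after 20 min at r.t.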
# Hits are given with their value; i = inactive; ? = inconclusive; nt = no result given; ! = not confirmed by another sample. Unless noted, calls come from the whole dose curve.
SMILES,DRD3 antagonist,Rango dissoc inh,Rango-impB inh,D3 ag,Mm-Cpn inhibitor,TSG101-PTAP inh
COc1ccc(-c2noc(CCC(=O)N3CCN(c4cccc(OC)c4)CC3)n2)cc1,i,i,i,44,i,i
Cc1c(C(=O)N2CCCCCC2)c(S(=O)(=O)NCc2ccccc2)c(C)n1C,nt,nt,nt,i,nt,nt
COc1ccc(CNc2nc(NCc3ccc(OC)c(OC)c3)n(C(=O)c3cccs3)n2)cc1OC,i,i,i,45,i,i
CC(=O)NC(c1ccc(Cl)cc1)c1ccc2cccnc2c1O (stereo not given),i,i,i,i,nt,i
Cc1ccc(C(C)C)c(OCC(=O)N2CCC(c3nc4ccccc4o3)CC2)c1,nt,nt,nt,i,nt,nt
Nc1nc(-c2ccc(F)cc2)cc(C(F)(F)F)n1,i,i,i,i,i,i
COc1ccc(C(=O)NC(=S)Nc2cccc(NC(=O)c3ccco3)c2)cc1[N+](=O)[O-],i,i,i,i,i,i
Cc1ccc(CN2CCN(Cc3cnc(C)s3)CC2CCO)cc1 (stereo not given),-60,i,i,i,i,i
CCc1ccc(NC(=O)C(C)OC(=O)c2ccc(NS(=O)(=O)c3ccc(C)c([N+](=O)[O-])c3)cc2)cc1 (stereo not given),-53,i,i,i,i,i
Cc1ncc(CN2CCN(Cc3ccccc3)C(CCO)C2)s1 (stereo not given),i,i,i,i,i,i
CN(c1ccccc1)S(=O)(=O)c1cccc(C(=O)NCC(=O)Nc2ccc(F)c(F)c2F)c1,i,i,i,i,i,i
Cc1ccc(NC(=O)C2CCN(C(=O)c3ccco3)CC2)cc1,i,i,i,i,i,i
OC(COc1ccccc1)CN1CCN(C(c2ccccc2)c2ccccc2)CC1 (stereo not given),-95.5,i,i,i,i,i
CCOc1ccc2nc(NC(=O)CS(=O)(=O)c3ccccc3)sc2c1,i,i,i,32,i,i
CC(=O)c1ccc(OC(C)C)c(CSc2nc(O)cc(=O)[nH]2)c1,-103.2,i,i,i,i,i
CCOc1ccc(S(=O)(=O)NCC(c2cccs2)S(=O)(=O)c2ccc(C)cc2)cc1 (stereo not given),nt,nt,nt,i,nt,nt
CCC1Nc2ncnc(N3CCCCC3)c2N(Cc2ccc(Br)cc2)C1=O (stereo not given),-53.3,i,i,i,i,i
Cc1ccccc1C[C@H](C(=O)O)N1C(=O)c2ccc(C(=O)O)cc2C1=O,nt,nt,nt,nt,i,nt
Cc1ccc(-c2csc(NCCc3nc4cc(Cl)c(Cl)cc4n3CCCO)n2)cc1,i,i,i,69.8,nt,i
Cn1c(SCC(=O)Nc2ccccc2)nc2c([nH]c3ccccc32)c1=O,i,i,i,i,i,i
COCCn1c(SCC(=O)c2ccc3c(c2)OCCO3)nnc1C(C)C,i,i,?,i,i,i
CCOc1cc2[nH]c(=S)n(CCN3CCC(C)CC3)c(=O)c2cc1OCC,i,i,i,i,i,i
O=C(COC(=O)Cc1ccccc1F)Nc1ccc2[nH]c(=O)[nH]c2c1,i,i,i,i,i,i
COCC(=O)N1CCCC(C)(C(=O)Nc2cccc(Oc3ccccc3)c2)C1 (stereo not given),i,nt,nt,49.2,nt,nt
Cc1ccc(S(=O)(=O)/N=C(/NC(=S)Nc2ccccc2)c2ccccc2)cc1,i,i,i,i,i,i
SMILES,DRD3 antagonist,Rango dissoc inh,Rango-impB inh,D3 ag,Mm-Cpn inhibitor,TSG101-PTAP inh
Cc1cccc(NC(=O)CCCn2c(=S)[nH]c3ccccc3c2=O)c1,i,i,i,47,i,i
CC(C)(C)C1CCc2c(C(=O)NNC(=O)/C=C/C(=O)O)csc2C1 (stereo not given),i,i,i,i,i,i
Cc1cccc(C)c1-n1nnnc1C(c1ccccc1OC(F)(F)F)N1CCN(C/C=C/c2ccccc2)CC1 (stereo not given),-95,nt,nt,i,nt,nt
CS(=O)(=O)NCCc1csc2nc(-c3ccccc3)nn12,nt,nt,nt,i,nt,nt
Cc1cccc(C)c1NC(=O)Cn1cc(S(=O)(=O)Cc2ccc(F)cc2)c2ccccc21,nt,nt,nt,i,nt,nt
Cc1cc(Br)ccc1OCCCCNCCO,-60,i,i,i,i,i
CCOc1ccc(C(=O)NCC(c2cccs2)N(C)C)cc1OCC (stereo not given),-58.8,i,i,i,i,i
CCc1c(C)[nH]c2c1C(=O)C(CN1CCOCC1)CC2 (stereo not given),-102,i,i,i,nt,i
Cc1c(CCNC(=O)c2ccco2)sc2nc(-c3ccc(F)cc3)nn12,nt,nt,nt,i,nt,nt
COc1ccc(C2=NS(=O)(=O)N(C)C(C(=O)Nc3ccc4c(c3)OCO4)=C2)cc1,-103.3,i,i,i,i,i
Cc1cccc(CS(=O)(=O)Cc2ccc(C(=O)NCc3ccc(F)cc3)o2)c1,nt,nt,nt,i,nt,nt
COc1cccc(/C=N/NC(=O)CNC(=O)COc2ccccc2)c1O,i,i,i,i,i,i
COc1ccc(N2CCN(c3nc4cc(C)ccc4cc3C=O)CC2)cc1,i,i,i,31,i,i
Cc1ccc(C(=O)NC2CC3CCCC(C2)N3Cc2ccccc2)cc1 (stereo not given),-80,i,i,i,i,i
COc1cccc(OCC(O)CN2CCN(c3ncccn3)CC2)c1 (stereo not given),i,i,?,i,i,i
Cc1nn(C)cc1/C=C1\SC(=S)NC1=O,-70,i,i,i,i,i
CCC(C)Sc1cccc(-c2nc3ccc(C)cn3c2NCc2ccccc2)c1 (stereo not given),i,i,?,i,i,i
COc1cc2c(=O)n(CCCN3CCOCC3)c(=S)[nH]c2c(OC)c1OC,-83.5,i,i,i,i,i
CC1Cc2cc(S(=O)(=O)NCc3ccc(F)cc3)ccc2N1C(=O)C1CCC1 (stereo not given),nt,nt,nt,i,nt,nt
CCOc1ccc(CNC(=O)CSc2c3c(nc4cc(Cl)ccc24)CCCC3)cc1,nt,nt,nt,i,nt,nt
COc1cc2c(cc1OC)CN(C(=O)c1cc(COc3ccccc3SC)on1)CC2,i,nt,nt,i,nt,nt
CCCCNc1c(-c2ccc(SC(C)CC)c(OC)c2)nc2ccc(Cl)cn12 (stereo not given),i,?,?,i,i,i
Clc1ccc(OCCN2CCCCC2)cc1Cl,-79,i,i,i,i,i
CCCCCCSc1cccc(-c2nc3cc(C)ccn3c2NCc2ccccc2)c1,i,?,?,33!,i,i

# Compound activity (PubChem)
